Test results: PubChem BioAssay (EPA / NIEHS)
Values joined by “and” are separate entries in the source; they are usually repeats but may differ in a detail not shown here. Equal values may be shown once. Some structures have more than one record in an assay (separate samples or runs), and their calls can disagree. Active and inactive are the calls of the source. How the source made its calls: active means hit-call score of the fitted dose curve at least 0.9, where 1 is the maximum; inactive means score below 0.9.

The compounds below were run on CD38, CD38 (gene 952) (assay: BSK_SAg_CD38: BioMAP Diversity Plus: SAg Assay for CD38 Biomarker Activity (AID 2283087)). Conditions: primary human HUVEC with PBMC; actives raise or lower the signal.
Protocol: BSK_SAg is a cell-based, multiplexed-readout assay that uses umbilical vein endothelium and peripheral blood mononuclear cells, a human vascular primary cell co-culture, with measurements taken at 24 hours after chemical dosing in a 96-well plate.BSK_SAg_CD38 is one of 10 assay component(s) measured or calculated from the BSK_SAg assay. It is designed to make measurements of enzyme-linked immunosorbent assay, a form of binding reporter, as detected with fluorescence intensity signals by Enzyme-linked immunosorbent assay technology.Data from the assay component BSK_SAg_CD38 was analyzed into 1 assay endpoint. This assay endpoint, BSK_SAg_CD38, was analyzed with bidirectional fitting relative to DMSO as the negative control and baseline of activity. Using a type of binding reporter, gain or loss-of-signal activity can be used to understand changes in the signaling as they relate to the gene CD38. Furthermore, this assay endpoint can be referred to as a primary readout, because this assay has produced multiple assay endpoints where this one serves a signaling function. To generalize the intended target to other relatable targets, this assay endpoint is annotated to the cytokine intended target family, where the subfamily is other cytokine.
The levels of cell surface (or secreted, indicated by the prefix "s") biomarker endpoints were measured by ELISA. Overt cytotoxicity to cells in confluent adherent cultures (all systems other than the BT system) was assessed by measuring total protein levels using sulforhodamine B (SRB) staining in parallel cultures at the time of biomarker measurements, indicated as SRB endpoints. For proliferation assays for adherent cell types, individual cell types are cultured at sub-confluence and relative cell numbers quantified by SRB staining at time points optimized for each system (48 h: 3C and CASM3C systems; 72 h: BT and HDF3CGF systems; 96 h: SAg system). SRB was performed by staining cells with 0.1% SRB after fixation with 10% TCA and reading wells at 560 nm.Viability and proliferation of PBMC (T cells) was quantified by Alamar Blue reduction for the SAg and BT systems. For PBMC viability (referred to as PBMC Cytotoxicity within the assay endpoint names), cells were plated (75,000/well in a 96-well plate) and then chemical samples added for 1 h before addition of activators, SEB and TSST-1 (20 ng/mL final concentration each). Cells were incubated for 90 h. Then, Alamar Blue (20 uL/well) (Invitrogen, Cat DAL1100) was added for 6 h, and the plates were read with a fluorescence microplate reader at 546/580 nm (excitation/emission). For PBMC proliferation, cells were plated and activated as above but incubated for only 16 h prior to addition of Alamar Blue. Plates were read after 6 h.
With `COc1cc(OC)nc(NC(=O)NS(=O)(=O)Nc2ccccc2C(=O)N(C)C)n1` the outcome was “inactive”.
With `C[C@]12CC[C@@H]3c4ccc(O)cc4CC[C@H]3[C@@H]1C[C@@H](O)[C@@H]2O` the outcome was “inactive”.
For `O=S(=O)(O)C(F)(F)C(F)(F)C(F)(F)C(F)(F)C(F)(F)C(F)(F)C(F)(F)C(F)(F)C(F)(F)C(F)(F)F`, the outcome was “inactive”.
`COC1=CC(=O)C[C@@H](C)[C@]12Oc1c(Cl)c(OC)cc(OC)c1C2=O` was tested, and the outcome was “inactive”.
With `O=C(CC(=O)C(F)(F)C(F)(F)C(F)(F)F)c1cccs1` the AC50 was 23.1 µM (active) and 28.6 µM (active).
`CC[N+](CC)(CC)Cc1ccccc1` was tested, and the outcome was “inactive”.
With `O=C(O)CCC(F)(F)C(F)(F)C(F)(F)C(F)(F)C(F)(F)F` the outcome was “inactive”.
In the case of `O=C(NCc1ncc(C(F)(F)F)cc1Cl)c1c(Cl)cccc1Cl`, the outcome is reported as “inactive”.
In the case of `CCC(C)c1ccccc1O` (stereo not given), the outcome is reported as “inactive”.
For `OCC(CO)(CBr)CBr`, the outcome was “inactive”.
For `Cc1ccc(C(=O)c2ccccc2)cc1`, the outcome was “inactive”.
In the case of `Clc1ccc(Nc2nnc(Cc3ccncc3)c3ccccc23)cc1`, the outcome is reported as “inactive”.
For `COc1cccc(O)c1`, the outcome was “inactive”.
`O=C(NO)c1ccccc1` was tested, and the outcome was “inactive”.
For `CN(C)CCOC(c1ccccc1)c1ccccc1`, the outcome was “inactive”.
With `CN(Cc1cnc2nc(N)nc(N)c2n1)c1ccc(C(=O)N[C@@H](CCC(=O)O)C(=O)O)cc1` the outcome was “inactive”.
`O=P(O)(O)CCC(F)(F)C(F)(F)C(F)(F)C(F)(F)C(F)(F)C(F)(F)C(F)(F)C(F)(F)F` was tested, and the outcome was “inactive” and the AC50 was 30 µM (active).
`O=C1OC2(c3ccccc31)c1cc(I)c(O)c(I)c1Oc1c2cc(I)c(O)c1I` was tested, and the AC50 was 7.06 µM (active).
For `CCCCC=O`, the outcome was “inactive”.
With `CC(=O)Nc1ccc(O)cc1` the outcome was “inactive”.
`CC(C)(C)c1ccc(O)c(O)c1` was tested, and the AC50 was 28.5 µM (active).
`NC(=NCCCCCCN=C(N)/N=C(\N)Nc1ccc(Cl)cc1)/N=C(\N)Nc1ccc(Cl)cc1` was tested, and the AC50 was 8.71 µM (active).
For `C=CC(=C)CC/C=C(\C)CCC=C(C)C`, the outcome was “inactive”.
With `CCCCCCCCCCCCCCCCCC[N+](C)(C)Cc1ccccc1` the AC50 was 2.73 µM (active).
With `OCC(F)(F)C(F)(F)C(F)(F)C(F)(F)C(F)(F)C(F)(F)C(F)(F)C(F)(F)C(F)(F)C(F)(F)C(F)(F)F` the AC50 was 0.00623 µM (active) and the outcome was “inactive”.
In the case of `CCCCCc1ccc(O)cc1`, the AC50 is reported as 33.6 µM (active).
For `CN(CCO)S(=O)(=O)C(F)(F)C(F)(F)C(F)(F)C(F)(F)C(F)(F)C(F)(F)C(F)(F)C(F)(F)F`, the outcome was “inactive”.
For `C=CC(=O)OCCC(F)(F)C(F)(F)C(F)(F)C(F)(F)C(F)(F)C(F)(F)C(F)(F)C(F)(F)F`, the outcome was “inactive”.
With `CCCCc1oc2ccccc2c1C(=O)c1cc(I)c(OCCN(CC)CC)c(I)c1` the AC50 was 12.4 µM (active).
With `C=CC(C)(CCC=C(C)C)OC(C)=O` (stereo not given) the outcome was “inactive”.
For `CCCCC(CC)C(=O)OCCOCCOCCOCCOC(=O)C(CC)CCCC` (stereo not given), the outcome was “inactive”.
`CS(=O)(=O)c1ccc([C@@H](CC2CCCC2)C(=O)Nc2cnccn2)cc1Cl` was tested, and the outcome was “inactive”.
In the case of `O=C(CCCN1CCC(O)(c2ccc(Cl)cc2)CC1)c1ccc(F)cc1`, the outcome is reported as “inactive”.
`Cc1[nH]nc2c1N=C(c1ccccc1Cl)c1cc([N+](=O)[O-])ccc1N2` was tested, and the AC50 was 5.77 µM (active).
In the case of `CCCCC(CC)C(=O)O` (stereo not given), the outcome is reported as “inactive”.
For `OCCN1CN(CCO)CN(CCO)C1`, the AC50 was 31.6 µM (active).
For `COCN(COC)c1nc(N(COC)COC)nc(N(COC)COC)n1`, the outcome was “inactive”.
In the case of `CCCCCCCCCCCCOS(=O)(=O)O`, the outcome is reported as “inactive”.
